# Screening results as filed in PubChem BioAssay.
# Compounds with a hit are over-represented: about 12% of the library has one in this group of screens.
# HP1b chromo inh = HTS for Inhibitors of HP1-beta Chromodomain Interactions with Methylated Histone Tails | 390,000 tested, 0.56% active | AlphaScreen HP1-beta / biotin-H3K9me3 peptide binding | AID 540317, 2011 | Potency, µM (top dose mostly 114 µM), for inactives: top-dose activity change, negative = inhibition, most hits filed as inhibitors; note: nearly all actives have a fitted effect of over 70% in size
#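 AlphaScreen: HP1-beta (50 nM) preformed 30 min with biotin-H3(1-18)K9me3 peptide (50 nM) in PBS pH 7.4, 0.01% Tween-20. Compound added for 30 min at RT, then streptavidin donor/nickel chelate acceptor beads (10 ug/mL) for 30 min.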
# Sfp PPTase inh = qHTS Assay for Inhibitors of Bacillus subtilis Sfp phosphopantetheinyl transferase (PPTase); Biochemical Sfp PPTase activity, qHTS; 310,000 tested, 3.5% active; AID 1490, 2009; Potency, µM, inactives show largest response in the series, negative = inhibition, actives largely listed as inhibitors;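 note: the enzyme is Sfp with the accession as filed and its product quenches rhodamine fluorescence; 0% = enzyme reaction without inhibitor and -100% = no enzyme wells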
#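 After 15 min at room temperature with compound, 15 nM Sfp received 5 uM rhodamine-CoA plus 12.5 uM BHQ-2-ybbR (50 mM Hepes pH 7.6, 10 mM MgCl2). Rate came from the fluorescence difference over 30 min, ex 525/em 598 nm.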
# PLK1 PBD inh = qHTS for Inhibitors of PLK1-PDB (polo-like kinase 1 - polo-box domain): Primary Screen. Serine/threonine-protein kinase PLK1 (Homo sapiens), P53350. Plk1 PBD binding of FITC phosphopeptide, fluorescence polarization. Potency, µM, without a hit: max response, negative = inhibition, actives largely listed as inhibitors. 360,000 tested, 2.8% active; note: series mostly up to about 57 µM; % is set by controls: 0 for no effect and ±100 for the full control effect; nearly all actives have a fitted effect of over 65% in size
# JMJD2A Tudor inh = qHTS Assay for Inhibitors of JMJD2A-Tudor Domain. AlphaScreen JMJD2A-Tudor / H3K4me3 peptide binding. Potency, µM (series often up to 114 µM), without a hit: at the highest dose activity change, negative = inhibition, hits mostly inhibitors. AID 504339, 2011. Lysine-specific demethylase 4A (Homo sapiens), O75164. 390,000 tested, 4.4% active; note: % is set by controls: 0 for no effect and ±100 for the full control effect; nearly all actives have a fitted effect of over 50% in size
# BAZ2B inh = qHTS Assay for Inhibitors of BAZ2B | Bromodomain adjacent to zinc finger domain protein 2B (Homo sapiens), Q9UIF8 | AlphaScreen BAZ2B-H3K14Ac peptide displacement | Potency, µM (top dose mostly 114 µM), for inactives: top-dose activity change, negative = inhibition, hits mostly inhibitors | 360,000 tested, 4.4% active; note: % is set by controls: 0 for no effect and ±100 for the full control effect; nearly all actives have a fitted effect of over 60% in size
#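 Inhibition is scored as reduced AlphaScreen emission. The BAZ2B/b-H3(5-23)K14Ac complex (50 nM each) in PBS pH 7.4, 0.01% Tween-20 meets compound (up to 110 uM) for 30 min at RT before bead addition.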
# G9a inh = qHTS Assay for Inhibitors of Histone Lysine Methyltransferase G9a. 350,000 tested, 8.8% active. G9a H3K9 monomethylation, AlphaScreen, 2 h. Histone-lysine N-methyltransferase EHMT2 (Homo sapiens), Q96KQ7. Potency, µM (highest dose often 102 µM), for inactives: at the top dose activity, negative = inhibition, most hits filed as inhibitors; note: % is set by controls: 0 for no effect and ±100 for the full control effect; nearly all actives have a fitted effect of over 75% in size
#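 Step 1: enzyme (final 20 nM) with compound, 15 min RT. Step 2: substrate peptide 500 nM and SAM 20 uM, 2 h RT. Step 3: anti-H3K9me1 antibody and AlphaScreen beads, 10 min, then plate read.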
# An asterisk follows results filed as active; ? = inconclusive; · = not tested or not shown; [ ] = remark or other dose. Calls come from the whole dose curve; as a rule, active = well fitted curve in the direction sought with a large enough effect; inconclusive = small, poorly fitted or top-dose-only effect, or another doubt; inactive = no such curve, though single readings can be large; an effect the other way counts as inactive or inconclusive. Potency is the fitted concentration of half-maximal effect.
SMILES,HP1b chromo inh,Sfp PPTase inh,PLK1 PBD inh,JMJD2A Tudor inh,BAZ2B inh,G9a inh
CN1CCCN(C(c2ccccc2)c2ccc(Cl)cc2)CC1 (stereo not given),20%,-20%,5%,79µM*,?,?
CCN(CC)c1ccc(NC(=O)CSc2nc3nc(C)cc(C)c3c(=O)[nH]2)cc1,?,·,-4%,45µM*,45µM*,40µM*
N/C(=N\OC(=O)c1cccc([N+](=O)[O-])c1)c1ccccn1,9%,7%,-4%,-4%,-12%,?
Cc1ccc(N2CCN(c3c(CN4CCCC4)c(=O)oc4ccccc34)CC2)c(C)c1,-11%,·,·,?,-36%,-24%[59 µM]
CN(C)S(=O)(=O)c1cc(NC(=O)c2ccc(-n3ccnc3)c([N+](=O)[O-])c2)ccc1Cl,20%,-24%,2%,-27%,-29%,45µM*
Cn1c(SCC(=O)N2CC(=O)Nc3ccccc32)nc2ccccc2c1=O,38%,·,-15%,6%,9%,22%[12.7 µM]
COc1cccc([C@@H]2Oc3ccc(Br)cc3C(=O)[C@H]2OC(=O)NS(=O)(=O)c2ccc(F)cc2)c1,·,-5%,·,·,·,·
O=S(=O)(c1ccc2c(c1)N(Cc1ccc(Cl)cc1)C1CCCN21)N1CCOCC1 (stereo not given),1%,1%,-5%,-15%,-1%,50µM*
COC(=O)CNC(c1ccccc1)c1cc(Br)ccc1NC(=O)CCN1CCOCC1 (stereo not given),5%,32µM*,?,-29%,-28%,3.2µM*
COc1ccc(C(=O)Oc2cc(-c3ccc4c(c3)OCO4)cc(=O)c3c(C)oc(C)c23)cc1,18%,·,·,-17%,-30%,?
NC(=O)[C@@H]1CCCNc2c(I)cc([N+](=O)[O-])cc2C(=O)N[C@@H](CCCN=C(N)N)C(=O)N[C@@H](CCCN=C(N)N)C(=O)N1,·,-5%,·,·,-35%,14µM*
Cc1ccc(NS(=O)(=O)c2ccccc2F)cc1S(=O)(=O)N1CCCCC1,40%,·,-6%,-8%,5%,22%[2.33 µM]
CC(C)(C)c1ccc(OCCCNCc2ccccc2)cc1,?,-43%,3%,3.5µM*,?,10µM*
COc1cc2oc(=O)cc(-c3ccc(-c4cccc(N)c4)cc3)c2c(OC)c1OC,·,-27%,·,·,·,28µM*
Cc1cc(Br)cn2c(Cc3ccccc3)c(-c3ccco3)nc12,·,·,-12%,·,·,·
O=C(O)CC(NC(=O)Cc1ccc([N+](=O)[O-])cc1)c1ccc2c(c1)OCO2 (stereo not given),36%,15%,-16%,-5%,12%,-48%
S=c1[nH]nc(COc2ccccc2)n1/N=C/C=C/c1ccccc1,-16%,-13%,-14%,?,?,1.6µM*
Cn1c(-n2cccc2)c(-c2c(-c3ccc(F)cc3)[nH]c3c2c(=O)n(C)c(=O)n3C)c(=O)n(C)c1=O,?,·,·,-14%,-28%,7%[59 µM]
Clc1ccc(C2=C3CCCCn4c(-c5ccccc5)c[n+](c43)C2)cc1,2%,79µM*,-14%,?,50µM*,14µM*
CCCn1c(-c2ccc(F)cc2)nc2c(NCCCCN(C)C)nc(C)nc21,·,23%,·,·,·,·
O=C(Nc1cccc(Cl)c1)N1CC2CCCN2c2ccccc21 (stereo not given),?,·,·,14µM*,18µM*,2.2µM*
CCCc1nnc2n1N=C(c1ccc(C)cc1)CS2,6%[57 µM],7%,-5%,-14%,-33%,79µM*
C=CCOC(=O)N[C@H](C[N+](=O)[O-])c1ccccc1,·,9%,·,·,·,·
O=S(NCc1ccco1)C12CC3CC(CC(C3)C1)C2 (stereo not given),-2%,-29%,?,-35%,-1%,6.3µM*
Cc1ccc(S(=O)(=O)NCc2nnnn2-c2ccc(F)cc2)cc1,·,·,4%,·,·,·
SMILES,HP1b chromo inh,Sfp PPTase inh,PLK1 PBD inh,JMJD2A Tudor inh,BAZ2B inh,G9a inh
c1ccc(NCc2cccnc2)cc1,18%,17%,-6%,-20%,-7%,45µM*
FC(F)(F)c1ccc(/C=N/N2CCN(Cc3ccccc3)CC2)cc1,?,14%,-8%,?,?,?
O=C(N/C(=C\c1ccco1)C(=O)N1CCC(O)CC1)c1ccccc1,10%,10%,-3%,-10%,1%,?
CCN(CC)CCNC(=O)c1ccc(NC(=O)c2cccc(S(=O)(=O)Nc3ccc(C)cc3)c2)cc1,22%,40µM*,-16%,-22%,-17%,?
COc1cccc(C2/C(=C(/O)c3ccccc3)C(=O)C(=O)N2Cc2ccco2)c1 (stereo not given),3%,?,-7%,-19%,-22%,56µM*
CCCCn1cc(S(=O)(=O)c2ccc(C)cc2)c(=O)c2cc(F)c(N3CCCCC3)cc21,44%,·,·,-21%,-4%,-9%[59 µM]
COc1cccc([C@@H]2Nc3ccc(C(=O)O)cc3[C@@H]3C=CC[C@@H]32)c1OC,27%,·,·,-4%,-4%,?
CCN(CC)c1ccc(N=CN2CCOCC2)cc1,?,4%,-7%,79µM*,?,11µM*
Cc1ccccc1CNC(=O)CCS(=O)(=O)c1cc2c3c(c1)CCN3C(=O)CC2,37%,·,·,-16%,3%,-7%[59 µM]
CN1CC[C@@]2(CCCN(C(=O)c3cccc(F)c3)C2)C1,·,10%,·,·,·,-2%[12.7 µM]
Oc1c(C(c2ccccc2)N2CCc3ccccc3C2)sc2ncnn12 (stereo not given),?,79µM*,?,32µM*,12%,4µM*
CS(=O)(=O)N1CCC2(CCCN(Cc3ccc(C#N)cc3)C2)CC1,·,33%,·,·,·,-6%[12.7 µM]
CCc1ccccc1OC[C@@H](O)CN[C@H]1CCCc2ccccc21,9%,50µM*,2%,40µM*,?,4µM*
CN(C)S(=O)(=O)c1ccc2c(c1)c(=O)c(C(=O)NCCCN1CCCCCC1)cn2C,40%,-11%,-4%,-6%,7%,45µM*
Cc1cc2c(c(=O)o1)C1O[C@](c3ccsc3)(Cc3ccccc31)O2,·,1%,·,·,?,?
O=C(NCc1ccco1)C1CCCN(S(=O)(=O)c2ccc(-n3cnnn3)cc2)C1 (stereo not given),18%,40µM*,-10%,-33%,?,56µM*
COC(=O)c1cc2occc2n1Cc1nc(-c2ccc(Cl)cc2)oc1C,29%,-3%,30µM*,-2%,-2%,-6%[59 µM]
